According to PubChem BioAssay AID504554 (Johns Hopkins Ion Channel Center, 2011):
The source made the active and inactive calls.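 How the source made its calls: active means peak TRPC4 channel inhibition over 30% at some tested dose, plus a fitted dose response curve; inactive means no inhibition at any dose, or no curve fitted.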

The compounds below were run against Short transient receptor potential channel 4 (Mus musculus) (UniProt Q9QUQ5) (assay: mouse TRPC4 blockers in HEK293 cells – cell-based, HEK293 TRPC4/mu-opioid, concentration-response, selectivity assay for TRPC6 selective inhibitor project, SAR follow-up (AID 504554)). Settings: DAMGO-evoked Fluo-4 calcium ratio; series mostly up to 6.67 µM.
Chain of Short transient receptor potential channel 4 (Mus musculus) (Q9QUQ5 whole entry, looked up): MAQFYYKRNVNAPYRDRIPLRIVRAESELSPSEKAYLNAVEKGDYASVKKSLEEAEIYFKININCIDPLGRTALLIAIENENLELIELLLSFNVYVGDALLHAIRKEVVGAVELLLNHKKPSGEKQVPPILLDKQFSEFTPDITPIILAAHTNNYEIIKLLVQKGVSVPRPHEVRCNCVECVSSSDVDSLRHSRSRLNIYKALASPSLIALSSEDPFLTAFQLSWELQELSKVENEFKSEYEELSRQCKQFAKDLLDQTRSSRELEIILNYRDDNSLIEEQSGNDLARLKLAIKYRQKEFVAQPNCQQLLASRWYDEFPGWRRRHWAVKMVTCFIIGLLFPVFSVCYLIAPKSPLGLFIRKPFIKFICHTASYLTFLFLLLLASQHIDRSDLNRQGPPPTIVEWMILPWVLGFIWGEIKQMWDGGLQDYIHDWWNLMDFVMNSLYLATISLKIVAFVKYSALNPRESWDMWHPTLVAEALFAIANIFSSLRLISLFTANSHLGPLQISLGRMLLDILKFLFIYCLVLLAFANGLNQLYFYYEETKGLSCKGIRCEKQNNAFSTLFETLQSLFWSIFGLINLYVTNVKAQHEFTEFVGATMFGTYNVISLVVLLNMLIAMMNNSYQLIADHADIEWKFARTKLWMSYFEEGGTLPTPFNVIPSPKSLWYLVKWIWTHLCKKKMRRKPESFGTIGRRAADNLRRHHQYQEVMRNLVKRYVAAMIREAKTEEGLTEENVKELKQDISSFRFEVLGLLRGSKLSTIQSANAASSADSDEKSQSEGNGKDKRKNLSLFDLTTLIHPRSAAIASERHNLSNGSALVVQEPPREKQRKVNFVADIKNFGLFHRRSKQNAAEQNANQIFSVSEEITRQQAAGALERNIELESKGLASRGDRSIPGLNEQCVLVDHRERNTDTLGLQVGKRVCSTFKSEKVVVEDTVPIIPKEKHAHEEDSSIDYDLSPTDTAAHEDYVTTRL

outcome, inactive:
CCCC(=O)Nc1ccc2c(c1)ncn2C(C)(C)C
COc1cccc(CNc2ccc3c(c2)ncn3C)c1OC
CC(C)(C)n1cnc2cc(NCc3cccc(Br)c3)ccc21
Cc1ccc(CNc2ccc3c(c2)ncn3C(C)(C)C)cc1
CCOc1ccc(CNc2ccc3c(c2)ncn3-c2ccccc2)cc1
CC(C)(C)n1cnc2cc(NCc3ccccc3O)ccc21
CCc1ccc(CNc2ccc3c(c2)ncn3C(C)(C)C)cc1
CC(C)(C)n1cnc2cc(NC(=O)c3cccs3)ccc21
CC(C)(C)n1cnc2cc(NC(=O)c3ccc(Cl)cc3)ccc21
CCN(CC)c1ccc(CNc2ccc3c(c2)ncn3C(C)(C)C)cc1
CCOc1ccc(CNc2ccc3c(c2)ncn3C)cc1
COc1ccc(CNc2ccc3c(c2)ncn3C(C)(C)C)cc1
CC(C)(C)n1cnc2cc(NCc3ccco3)ccc21
COc1ccc(CNc2ccc3c(c2)ncn3C(C)(C)C)c(OC)c1
CC(C)(C)n1cnc2cc(NCc3ccc(Cl)cc3Cl)ccc21
COc1ccc(CNc2ccc3c(c2)ncn3C(C)(C)C)cc1OC
COc1ccccc1CNc1ccc2c(c1)ncn2C(C)(C)C
CCC(=O)Nc1ccc2c(c1)ncn2C(C)(C)C
COc1ccc(OC)c(CNc2ccc3c(c2)ncn3C(C)(C)C)c1
COc1cccc(CNc2ccc3c(c2)ncn3C(C)(C)C)c1OC
CC(C)(C)n1cnc2cc(NCc3cccc4ccccc34)ccc21
COc1cc(C(=O)Nc2ccc3c(c2)ncn3C(C)(C)C)cc(OC)c1OC
CC(C)(C)n1cnc2cc(NCc3cccs3)ccc21
CC(=O)Nc1ccc2c(c1)ncn2C(C)(C)C
CC(C)(C)n1cnc2cc(NCc3ccc(Br)cc3)ccc21
CCOc1ccc(CNc2ccc3c(c2)ncn3C(C)(C)C)cc1
COc1ccc(CNc2ccc3c(c2)ncn3-c2ccccc2)cc1
CC(C)c1ccc(CNc2ccc3c(c2)ncn3C(C)(C)C)cc1
CN(C)c1ccc(CNc2ccc3c(c2)ncn3C(C)(C)C)cc1
CC(C)(C)n1cnc2cc(NCc3ccccc3Cl)ccc21
CC(C)(C)n1cnc2cc(NC(=O)c3ccccc3)ccc21
CCOc1ccccc1CNc1ccc2c(c1)ncn2C(C)(C)C
